In the library only some 4.6% were active in any assay of this set; here they are far more common.
tim23-1 inh: inhibits growth of tim23-1 mutant yeast | S. cerevisiae tim23-1 growth, BacTiter-Glo luminescence, 24 h | inhibition, % at 20 µM | 1.3% of 330,000 active | AID 463212;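 active = growth inhibition of the mutant yeast at or above 50%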;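 note: temperature-sensitive mutant grown at 25 °C; plate controls were DMSO-treated mutant yeast for no effect and medium wells lacking yeast for full effect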
TIM10 inh: growth inhibitors of TIM10 yeast strain. S. cerevisiae TIM10 strain growth, BacTiter-Glo luminescence, 24 h. inhibition, % at 10 µM. 1.4% of 330,000 active. AID 463195;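 active = inhibition of 40% or more at the single tested concentration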;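 note: wild-type TIM10 isogenic control strain grown at permissive 25 °C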
PfHsp90 yeast 2: inhibits growth of yeast expressing Plasmodium falciparum Hsp90; S. cerevisiae expressing PfHsp90, BacTiter-Glo ATP, 48 h; yeast lacking PDR1 and PDR3 efflux regulators; inhibition, % at 9.4 µM; 0.32% of 310,000 active;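 active = every replicate shows inhibition above about 80%, whatever the replicate mean, limit read from the data; inconclusive = mean inhibition reaches the set limit but some replicate falls short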;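 note: 0% = DMSO neutral controls and 100% = 20 µM radicicol positive controls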
NALP3 yeast inh: NALP3 inhibition in yeast | AID 2825 | 0.39% of 330,000 active | Yeast reconstituted NLRP3/ASC/caspase-1, beta-gal luminescence, 24 h | inhibition, % at 10 µM;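 active = inhibition of 50% or more; inactive = inhibition below 50%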;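 note: plate controls were induced DMSO wells for no effect and uninduced yeast grown without galactose for full effect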
SKKanGAS inh: blocks kanamycin growth of S. pyogenes SKKanGAS strain | inhibition, % at 7.5 µM | 1.3% of 300,000 active | BacTiter-Glo, 6 h;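 active = mean replicate score, as percent of positive control median, at least 50; inconclusive = mean below 50 but one replicate at or above 50; inactive = mean and every replicate below 50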;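 note: strain carries kanamycin resistance gene driven by streptokinase promoter and grows in 40 µg/ml kanamycin; loss of luminescence reflects streptokinase promoter inhibition or plain growth inhibition; 0% = median of DMSO wells and 100% = positive control at its reference dose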
tim10-1 inh: inhibits growth of tim10-1 mutant yeast. inhibition, % at 20 µM. 2.2% of 330,000 active. S. cerevisiae tim10-1 ts strain growth, BacTiter-Glo, 24 h;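 active = inhibition of at least 40%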;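 note: mutant grown at 25 °C; 0% = DMSO wells with yeast and 100% = wells holding no yeast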
NALP3 confirm: NALP3 inhibition confirmation in yeast; inhibition, % at 10 µM; 81% of 1,300 active; yeast expressing human NALP3, luminescence; shares compounds with NALP3 yeast inh; in the data active = inhibition above about 48%
Casp1-ASC yeast: caspase-1-ASC yeast counter-screen hit; shares compounds with NALP3 yeast inh; inhibition, % at 10 µM; AID 488784; 66% of 1,000 active; yeast expressing Caspase-1-ASC, luminescence counter screen
NALP3 yeast rt: retest-confirmed inhibitor of NALP3 in yeast; 53% of 1,000 active; inhibition, % at 10 µM; AID 488794; yeast expressing human NALP3, luminescence read-out; shares compounds with NALP3 yeast inh
The depositor's hits bear a star; ? = inconclusive; / = no result given. Cut-off read from the data, not from the text of the source, unless noted: active = inhibition above about 50%; inactive = the rest.

SMILES | tim23-1 inh | TIM10 inh | PfHsp90 yeast 2 | NALP3 yeast inh | SKKanGAS inh | tim10-1 inh | NALP3 confirm | Casp1-ASC yeast | NALP3 yeast rt
O=C(CCl)Nc1cc(-c2ccccc2)nn1-c1ccccc1 | 43 | 26 | 5 | 55* | -5 | 21 | 66* | 78* | 69*
Fc1ccc(COc2ccccc2C(=S)N2CCCC2)cc1 | 35 | 9 | 18 | 9 | -1 | 27 | / | / | /
C#CCNC(=O)C1=C[C@H](C2CCCCC2)C[C@H](OCc2ccc(CO)cc2)O1 | 35 | 13 | -10 | 54* | 2 | 16 | 54* | 51* | 33
CC(=O)c1cnc2nc(SCc3ccc(Cl)cc3)nn2c1C | 45 | -13 | 0 | 53* | 2 | -11 | 71* | 64* | 50*
COc1ccc(C)cc1S(=O)(=O)N1CCN(C)CC1c1ccccc1 (centres undefined) | 23 | 5 | 3 | -20 | / | 13 | / | / | /
CC1=CC(C)(C)NC(=S)N1c1ccc2ccccc2c1 | 34 | 30 | 13 | 26 | -3 | 13 | / | / | /
O=C(Nc1nc2cc3c(cc2s1)OCO3)C1CCCCC1 | 42 | 11 | 38 | 56* | 26 | 9 | 64* | 56* | 53*
CC(=O)Oc1ccc(N2C(=O)C3C4C=CC(CO)(O4)C3C2=O)cc1 (centres undefined) | 7 | -6 | -78 | 14 | 1 | -1 | / | / | /
O=C1C2C3C=CC(C3=C3CCCCC3)C2C(=O)N1c1ccccc1 (centres undefined) | 11 | 17 | 0 | 58* | -4 | 14 | 65* | 40 | 30
O=c1c(Cl)c(NCc2ccco2)cnn1C12CC3CC(CC(C3)C1)C2 | 31 | -11 | 14 | 18 | -5 | -21 | / | / | /
CCCCCOc1ccc(CSc2n[nH]c(C)n2)cc1 | 34 | 26 | 13 | 64* | 12 | 32 | 75* | 70* | 82*
Cc1cccc(Nc2cc(C)nc3ccccc23)c1 | -5 | -6 | -6 | 18 | -5 | -15 | / | / | /
Cc1nc(SCc2ccc(OCCC(C)C)cc2)n[nH]1 | 37 | 32 | -24 | 76* | 10 | 29 | 84* | 93* | 89*
Cc1noc(C)c1C(=O)Nc1nc2ccccc2s1 | 16 | 4 | / | 50* | / | 12 | 49* | 39 | 31
COc1cc(C)ccc1OCCOc1ccccc1Cl | 18 | 5 | -18 | 51* | -12 | 24 | 49* | 50 | 37
FC(F)(F)c1ccc(/C=N/NC(=S)NC2CCCCC2)cc1 | -34 | -5 | 6 | 2 | -2 | 31 | / | / | /
COc1ccc(-c2ccc(S(=O)(=O)N3CCCC3)cc2)cc1 | 28 | 12 | -1 | 53* | 3 | -12 | 47 | 54* | 44
C=CCN1C(=O)/C(=C\c2ccc(OC(=O)c3ccco3)c(OC)c2)SC1=S | 2 | 21 | 0 | -7 | 9 | 21 | / | / | /
COc1cccc2c1OCC(C(=O)Nc1nccs1)=C2 | 49 | 36 | -13 | 29 | 2 | 26 | / | / | /
O=C1/C(=C/c2cccnc2)CC/C1=C\c1cccnc1 | 14 | 1 | 4 | 2 | -5 | 11 | / | / | /
COc1ccc(-c2cc(=Nc3ccc(C(=O)O)cc3)c3cc(C)ccc3o2)cc1 | 27 | 29 | / | 53* | 7 | 32 | 72* | 57* | 41
CCNC(=S)NNC(=O)c1cc(-c2cccc(OCC)c2)nc2ccccc12 | 22 | 15 | -32 | 7 | 5 | 37 | / | / | /
O=C(Cn1cc(C(=O)C(F)(F)F)c2cc(Br)ccc21)N1CCOCC1 | -1 | -12 | -3 | -2 | 5 | -2 | / | / | /
Cn1c(=NC(=O)C(C)(C)C)sc2cccc(F)c21 | 19 | -10 | -2 | 35 | -2 | 2 | / | / | /
Clc1ccccc1Cn1nnc2c(Nc3ccccc3)ncnc21 | 30 | 10 | -9 | 62* | -7 | 10 | 74* | 55* | 57*
SMILES | tim23-1 inh | TIM10 inh | PfHsp90 yeast 2 | NALP3 yeast inh | SKKanGAS inh | tim10-1 inh | NALP3 confirm | Casp1-ASC yeast | NALP3 yeast rt
Cc1cccc(C)c1NC(=O)CSc1nc2[nH]c(=O)cc(O)c2s1 | 17 | 11 | -8 | 6 | / | 6 | / | / | /
CO/N=C(\Cn1ncc(N2CCCC2)c(Cl)c1=O)c1ccc(Cl)cc1 | 28 | -29 | 4 | 70* | -6 | 12 | 73* | 75* | 60*
COC(=O)c1ccc(/C=C(\C#N)c2ccccn2)cc1 | 23 | -7 | 15 | 63* | 18 | -3 | 52* | 47 | 50
CC1Cc2nc(SCC(=O)OCc3ccccc3)n(C)c(=O)c2S1 (centres undefined) | 7 | -35 | -12 | 59* | 0 | 4 | 70* | 43 | 39
Cc1cc(C#Cc2c(-c3ccccc3)n(C)c3ccccc23)ccc1F | 1 | -10 | 10 | 9 | 1 | 23 | / | / | /
CCC(C)c1ccc(S(=O)(=O)N2CCN(S(=O)(=O)c3ccc(NC(C)=O)cc3)CC2)cc1 (centres undefined) | 3 | 2 | -5 | 3 | -2 | -10 | / | / | /
CC(Oc1ccc(F)cc1)C(=O)Nc1cc(C(F)(F)F)ccc1-n1cncn1 (centres undefined) | 23 | 1 | / | 50 | 10 | 31 | 64* | 42 | 38
CC(C)(C)c1ccc(C(=O)NNc2ccc(F)cc2F)cc1 | 27 | 14 | 3 | 53* | -6 | 12 | 44 | / | /
CCCCn1c(=O)c(CCC(=O)OCC(=O)NC(=O)NCCOC)nc2ccccc21 | 8 | 7 | 6 | 10 | 3 | -10 | / | / | /
COc1ccc(C(=O)NCC2(c3ccc(OC)c(OC)c3)CCCC2)c(OC)c1 | 38 | 9 | 9 | 0 | 0 | 23 | / | / | /
O=C(Nc1ccc2c(c1)OCO2)Nc1ccccn1 | 11 | 10 | 0 | 53* | -11 | 15 | 61* | / | /
CC1(C)CC(=O)/C(=C\c2cccc([N+](=O)[O-])c2)C(C)(C)N1 | 35 | 8 | -16 | 59* | 6 | 22 | 55* | 23 | 37
CC1(C)Cc2c(sc(NC(=O)C(=O)N3CCCC3)c2C(=O)O)CO1 | -6 | 2 | 4 | 5 | 3 | -16 | / | / | /
Cc1cc2n(n1)C(c1ccco1)Nc1ccccc1-2 (centres undefined) | 21 | 7 | / | 11 | -11 | 15 | / | / | /
O=C(NC1CC1)C1=C[C@H](C2CCCCC2)C[C@H](OCc2ccc(CO)cc2)O1 | 9 | 0 | 14 | 58* | -1 | 2 | 60* | 62* | 46
CCOc1cc(C(=O)NCCCNC(=O)c2cc(OCC)c(OCC)c(OCC)c2)cc(OCC)c1OCC | -2 | -13 | -8 | 4 | -12 | 7 | / | / | /
O=C(Cc1ccc(NC2=NC3CS(=O)(=O)CC3S2)cc1)N1CCN(c2ccc(F)cc2)CC1 (centres undefined) | 14 | -6 | 28 | 19 | -1 | 3 | / | / | /
Cc1ccc(C)c(Oc2nnnn2-c2ccccc2)c1 | 30 | 27 | -40 | -108 | 5 | 28 | -5 | / | /
CCC(=O)Nc1cccc(-c2cnc3ccccc3n2)c1 | -13 | -2 | -14 | 17 | 2 | 12 | / | / | /
